Screening data as filed in PubChem.
Most compounds without a hit are left out; they make up all but 4.8% or so of the library.
ssDAF12 agonist – activates DAF-12 receptor from parasite S. stercoralis | HEK293 ssDAF-12/GRIP1 lit1-tk-luc reporter, luminescence; % of 3 µM dafachronic acid response | activation, % at 6.8 µM | hit rate 1% among 370,000;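 active means activation above the mean over all tested compounds plus 3 SD, cut at about 0.9% in these data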;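 further: 0% = DMSO-only wells and 100% = 3 µM delta7-dafachronic acid wells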
hcDAF-12 act – H. contortus DAF-12 activation, primary screen. HEK293 hcDAF-12 lit1-tk-luc reporter, luminescence; 0% DMSO, 100% Δ7-dafachronic acid. activation, % at 6.8 µM. hit rate 1.4% among 370,000. AID 652067;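 active means activation above the mean of all tested compounds plus 3 SD, cut at about 5.5% in these data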;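 further: 100% = response to 3 µM Δ7-dafachronic acid high control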
SMARCA2 activ – increases SMARCA2 function in MMTV reporter cells | MG213 cells, MMTV-luciferase reporter, dexamethasone, overnight | activation, % at 9.1 µM | hit rate 1% among 370,000; in the data active means activation above about 7.8%;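 further: 0% = vehicle wells and 100% = reference activator wells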
DAX1 inh-1 – inhibits human nuclear receptor DAX1; AID 504766; hit rate 0.99% among 340,000; HEK293 Gal4-DAX1 luciferase reporter, luminescence; inhibition, % at 6.75 µM;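 active means inhibition above the mean over all tested compounds plus 3 SD, cut at about 4.2% in these data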;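 further: 0% = DAX1-transfected cells with DMSO and 100% = empty-vector control cells with DMSO; inhibition shows as a rise in luminescence from relieved DAX1 repression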
DAX1 inh-2 – inhibitors of DAX1 repression of SF-1 activated StAR promoter | hit rate 1.1% among 370,000 | HEK293T StAR-luciferase reporter, SF-1/DAX-1 repression relief | inhibition, % at 6.8 µM;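 active means inhibition above the mean over all tested compounds plus 3 SD, cut at about 3.6% in these data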;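 further: 0% = DAX-1 cells with DMSO and 100% = cells lacking DAX-1 with DMSO; higher inhibition means more luminescence from relief of DAX-1 repression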
hgDAF12 agonist – activates the H. glycines DAF-12 receptor ligand-binding domain. HEK293 GAL4-hgDAF12 UAS-luciferase reporter, agonist luminescence; normalized to butyrate control. activation, % at 6.8 µM. hit rate 1.8% among 370,000. AID 687014;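 active means activation above a cutoff set at the mean of all screened compounds plus 3 SD, cut at about 10% in these data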;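 further: 0% = DMSO wells and 100% = sodium butyrate wells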
LXR ag – activates human LXR-beta, counter-screen for hcDAF-12 agonists; shares compounds with hcDAF-12 act; HEK293 Gal4-LXR tk-luc reporter, luminescence, 24 h; normalized: DMSO 0%, positive control 100%; activation, % at 6.8 µM; 3,400 tested, under 10 active; AID 743027;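 active means mean percent activation of the reporter above a cutoff set as the average over tested compounds plus their standard deviation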
Target sequence (P55055 whole entry, looked up, the tested form may be a part): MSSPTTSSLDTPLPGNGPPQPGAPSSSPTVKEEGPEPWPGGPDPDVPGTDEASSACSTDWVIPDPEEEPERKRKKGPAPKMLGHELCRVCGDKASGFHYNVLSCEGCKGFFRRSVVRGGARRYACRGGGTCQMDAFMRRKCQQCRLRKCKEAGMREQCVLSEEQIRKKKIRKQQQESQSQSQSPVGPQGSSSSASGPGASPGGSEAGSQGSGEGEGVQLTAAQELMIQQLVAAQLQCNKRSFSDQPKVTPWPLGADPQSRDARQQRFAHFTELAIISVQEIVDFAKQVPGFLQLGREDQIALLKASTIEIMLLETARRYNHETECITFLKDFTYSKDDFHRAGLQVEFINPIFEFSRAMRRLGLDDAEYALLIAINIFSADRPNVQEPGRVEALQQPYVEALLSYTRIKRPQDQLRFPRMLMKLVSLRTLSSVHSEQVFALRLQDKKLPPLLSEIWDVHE
hcDAF12 ag – hcDAF-12 agonism, confirmation assay; shares compounds with hcDAF-12 act; HEK293 hcDAF-12 lit1-tk-luc reporter, luminescence; % of Δ7-dafachronic acid response; activation, % at 6.8 µM; hit rate 61% among 3,400;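 active means mean activation across triplicate tests above the threshold derived from the earlier primary screen, cut at about 5.5% in these data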;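 further: 0% = DMSO only wells and 100% = 3 µM Δ7-dafachronic acid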
An asterisk follows results filed as active.

`COc1ccc(/C=C2\Oc3ccccc3C2=O)cc1` gave ssDAF12 agonist 0, hcDAF-12 act 7.2*, SMARCA2 activ 4, DAX1 inh-1 -2, DAX1 inh-2 2, hgDAF12 agonist 10*, LXR ag 1 and hcDAF12 ag 5.
`O=C(NC(=S)N1CCCc2ccccc21)c1ccc(Cl)cc1` gave ssDAF12 agonist 0, hcDAF-12 act 7.9*, SMARCA2 activ 1, DAX1 inh-1 2, DAX1 inh-2 1, hgDAF12 agonist 4, LXR ag 0 and hcDAF12 ag 9.2*.
Screening O=C(O)c1ccc(N=Nc2c(O)ccc3ncccc23)cc1 returned ssDAF12 agonist 1, hcDAF-12 act 6.6*, SMARCA2 activ 5, DAX1 inh-1 0, DAX1 inh-2 3, hgDAF12 agonist 12*, LXR ag 1 and hcDAF12 ag 10*.
`Cc1ccc(OCC(=O)NCC(=O)Nc2ccc(F)cc2)c([N+](=O)[O-])n1` gave ssDAF12 agonist -2, hcDAF-12 act -2, SMARCA2 activ -2, DAX1 inh-1 3, DAX1 inh-2 0 and hgDAF12 agonist -2.
`Cc1ccc(-n2nc(C)c(C(C)(O)C(F)(F)F)c2N)cc1` (configuration not stated) gave ssDAF12 agonist -2, hcDAF-12 act 0, SMARCA2 activ -2, DAX1 inh-1 1, DAX1 inh-2 0 and hgDAF12 agonist 1.
Cc1ccc(NC(=O)CSc2cn[nH]n2)cc1 was read as ssDAF12 agonist 0, hcDAF-12 act 7.0*, SMARCA2 activ 1, DAX1 inh-1 0, DAX1 inh-2 0, hgDAF12 agonist 1, LXR ag 0 and hcDAF12 ag 1.
`Cc1cccc(OCc2n[nH]c(=S)n2-c2ccccc2)c1` gave ssDAF12 agonist -2, hcDAF-12 act -1, SMARCA2 activ 1, DAX1 inh-1 2, DAX1 inh-2 -1 and hgDAF12 agonist -2.
O=C(NCc1nc2ccccc2[nH]1)c1ccco1 was read as ssDAF12 agonist -1, hcDAF-12 act 0, SMARCA2 activ 0, DAX1 inh-1 0, DAX1 inh-2 0 and hgDAF12 agonist 2.
CC(=O)c1sc(NC(=O)c2oc3ccc(F)cc3c2C)nc1C was read as ssDAF12 agonist 0, hcDAF-12 act 6.9*, SMARCA2 activ 5, DAX1 inh-1 2, DAX1 inh-2 3, hgDAF12 agonist 3, LXR ag 1 and hcDAF12 ag 4.
For CC(C)c1ccc(NC(=O)[C@@H]2CCC(=O)N2C2OC(=O)c3ccccc32)cc1 (some centres not stated) the results were ssDAF12 agonist 0, hcDAF-12 act 7.4*, SMARCA2 activ 4, DAX1 inh-1 4, DAX1 inh-2 3, hgDAF12 agonist 7, LXR ag 0 and hcDAF12 ag 5.
CCN(CC)C(=O)CC[C@H]1CC[C@]2(CCCN(CC3CC3)C2)O1 was read as ssDAF12 agonist -1, hcDAF-12 act -1, SMARCA2 activ -2, DAX1 inh-2 0 and hgDAF12 agonist -2.
Screening CC(C)c1ccc2c(c1)[C@H]1OCC[C@H]1[C@@H](c1cccs1)N2 returned ssDAF12 agonist 1, hcDAF-12 act 14*, SMARCA2 activ -1, DAX1 inh-1 -2, DAX1 inh-2 -3, hgDAF12 agonist 10, LXR ag 0 and hcDAF12 ag 4.
Screening CC(C)[C@H](NS(=O)(=O)c1ccc(F)cc1F)C(=O)N1CCC[C@H]1C(=O)NCc1ccccc1 returned ssDAF12 agonist -1, hcDAF-12 act 0, SMARCA2 activ -3, DAX1 inh-2 2 and hgDAF12 agonist 2.
Fc1cccc2sc(Nc3nc4ccccc4s3)nc12 was read as ssDAF12 agonist 0, hcDAF-12 act 12*, SMARCA2 activ 0, DAX1 inh-1 2, DAX1 inh-2 1, hgDAF12 agonist 0, LXR ag 1 and hcDAF12 ag 11*.
`O=C(O)[C@H](Cc1ccccc1)N1Cc2ccccc2C1=O` gave ssDAF12 agonist -1, hcDAF-12 act 2, SMARCA2 activ -1, DAX1 inh-1 1, DAX1 inh-2 1 and hgDAF12 agonist 1.
Cc1ccc(-c2nnc(-c3cccc4ccccc34)o2)cc1 was read as ssDAF12 agonist 1.2*, hcDAF-12 act 7.6*, SMARCA2 activ -1, DAX1 inh-1 -1, DAX1 inh-2 1, hgDAF12 agonist 7, LXR ag 2 and hcDAF12 ag 21*.
Cc1c(NC(=O)C2CCCN2S(=O)(=O)c2cccc3nsnc23)cccc1C(=O)O (configuration not stated) was read as ssDAF12 agonist 0, hcDAF-12 act 0, SMARCA2 activ -3, DAX1 inh-1 0, DAX1 inh-2 0 and hgDAF12 agonist -1.
For CNc1nc(-c2ccccc2)[n+](-c2ccc(C)cc2)s1 the results were ssDAF12 agonist 1.1*, hcDAF-12 act 11*, SMARCA2 activ 3, DAX1 inh-1 -2, DAX1 inh-2 2, hgDAF12 agonist 8, LXR ag 0 and hcDAF12 ag 0.
Screening C=CCN1C(=O)[C@H](CC(=O)NCC2CCCCC2)[C@@]2(C(=O)OCC)CCCC=C12 returned ssDAF12 agonist -1, hcDAF-12 act -2, SMARCA2 activ -3, DAX1 inh-2 -1 and hgDAF12 agonist -4.
Cn1c(SCC2CCCO2)nnc1-c1ccncc1 (configuration not stated) was read as ssDAF12 agonist -1, hcDAF-12 act -1, SMARCA2 activ -4, DAX1 inh-1 0, DAX1 inh-2 1 and hgDAF12 agonist -2.
COC(=O)Cc1nnn2c1[C@H](C)[C@@H](OC)c1ccccc1-2 was read as ssDAF12 agonist -1, hcDAF-12 act 0, SMARCA2 activ -1, DAX1 inh-2 0 and hgDAF12 agonist 3.
For O=C(CSC1=NS(=O)(=O)c2cc(Cl)ccc2N1)NCc1ccccc1 the results were ssDAF12 agonist -1, hcDAF-12 act 7.0*, SMARCA2 activ -2, DAX1 inh-1 -1, DAX1 inh-2 -1, hgDAF12 agonist 1, LXR ag 0 and hcDAF12 ag -1.
For C=CCn1c(O)c(N=Nc2ccccc2[N+](=O)[O-])c2ccccc21 the results were ssDAF12 agonist 1.1*, hcDAF-12 act 6.7*, SMARCA2 activ -3, DAX1 inh-1 1, DAX1 inh-2 1, hgDAF12 agonist 5, LXR ag 0 and hcDAF12 ag 8.4*.
